Laboratory results taken from PubChem BioAssay (NCI).
About 83,000 compounds went through this panel and 20% of them were active in at least one assay; those are over-represented in the sample as a whole.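 Cells were grown in 96-well plates and exposed to the test compound at a single concentration for 48 hours; results are reported as percent growth, with values below 10 considered active.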 Active and inactive are the calls of the source.

Columns and labels:
Assay in all cases: NCI-60 one-dose screen, 48 h (100 = growth as untreated, 0 = no growth, -100 = all killed)
Details in all cases: 10 µM
K-562 leukemia = system: K-562 leukemia
MALME-3M melanoma = system: MALME-3M melanoma
MDA-MB-231 breast = system: MDA-MB-231 breast
RXF 393 renal = system: RXF 393 renal
SF-268 CNS = system: SF-268 CNS
SF-295 CNS = system: SF-295 CNS
SF-539 CNS = system: SF-539 CNS
UACC-257 melanoma = system: UACC-257 melanoma
M14 melanoma = system: M14 melanoma
HCT-15 colon = system: HCT-15 colon

Measured: growth

COc1cc(Cl)cc(-c2nn(-c3cccc(NC(=O)Nc4cc(C(F)(F)F)cc(C(F)(F)F)c4)c3)cc2-c2ccncc2)c1
active: K-562 leukemia 6.4% | MALME-3M melanoma -19.2% | MDA-MB-231 breast -75% | RXF 393 renal -29.3% | SF-295 CNS -43.2% | SF-539 CNS -17.7% | UACC-257 melanoma -25.6% | M14 melanoma 1.22% | HCT-15 colon 6.21%
inactive: SF-268 CNS 14.2%

O=[P@@]1(c2ccccc2)O[C@H](COCc2ccccc2)[C@@H](OCc2ccccc2)[C@H](OCc2ccccc2)[C@H]1O
inactive: K-562 leukemia 93.9% | MALME-3M melanoma 109% | MDA-MB-231 breast 73.2% | RXF 393 renal 50% | SF-268 CNS 43.6% | SF-539 CNS 58.1% | UACC-257 melanoma 88.4% | M14 melanoma 102% | HCT-15 colon 94.2%
active: SF-295 CNS -24.9%

COc1ccc2c(c1OC)O/C(=C\c1ncc([N+](=O)[O-])n1C)C2=O
inactive: K-562 leukemia 28.8% | SF-295 CNS 55.3% | SF-539 CNS 63.5%
active: MALME-3M melanoma -68.9% | MDA-MB-231 breast -20.7% | RXF 393 renal -65.7% | SF-268 CNS -5.54% | UACC-257 melanoma -55.8% | M14 melanoma -59.1% | HCT-15 colon 1.65%

CS(=O)(=O)Nc1ccc(Nc2c3ccccc3nc3cc(N)ccc23)cc1
inactive: K-562 leukemia 22.7% | MDA-MB-231 breast 85.8% | RXF 393 renal 64.2% | SF-268 CNS 13% | HCT-15 colon 73.6%
active: MALME-3M melanoma -32.7% | SF-295 CNS -23.3% | SF-539 CNS 2.88% | UACC-257 melanoma 0.44% | M14 melanoma 7.54%

COc1ccc(-c2nn(-c3cccc(NC(=O)c4ccc(Cl)c(Cl)c4)c3)cc2-c2ccncc2)cc1Cl
inactive: K-562 leukemia 36.3% | MALME-3M melanoma 58.4% | MDA-MB-231 breast 78% | RXF 393 renal 65.9% | SF-268 CNS 89.8% | SF-295 CNS 65% | SF-539 CNS 72.2% | UACC-257 melanoma 86.9% | M14 melanoma 75.6% | HCT-15 colon 75.2%

O=C(Nc1cccc(-n2cc(-c3ccncc3)c(-c3ccc(O)c(Cl)c3)n2)c1)c1ccc(Cl)c(Cl)c1
active: MDA-MB-231 breast -19.9%
inactive: K-562 leukemia 30.1% | MALME-3M melanoma 29.5% | RXF 393 renal 16% | SF-268 CNS 74.1% | SF-295 CNS 13.9% | SF-539 CNS 35.8% | UACC-257 melanoma 10.8% | M14 melanoma 29.2% | HCT-15 colon 24%

C=C(NC(=O)C(=C)NC(=O)c1csc(C2=NC3c4csc(n4)C4NC(=O)c5csc(n5)C(C(C)(O)C(C)O)NC(=O)C5CSC(=N5)/C(=C/C)NC(=O)C(C(C)O)NC(=O)c5csc(n5)C3(CC2)NC(=O)C(C)NC(=O)C(=C)NC(=O)C(=C)NC(=O)C(C(C)C)NC2C=Cc3c(C(C)O)cc(nc3C2O)C(=O)OC4C)n1)C(N)=O (stereo not given)
inactive: MDA-MB-231 breast 29.7% | RXF 393 renal 16.9% | SF-268 CNS 21.5% | SF-295 CNS 26.6% | UACC-257 melanoma 24.2%
active: K-562 leukemia -11.3% | MALME-3M melanoma -64.6% | SF-539 CNS -22.5% | M14 melanoma -29.5% | HCT-15 colon -23.7%

COC(=O)C1(C)Cc2cc(OC(C)=O)c(OC(C)=O)cc2N1 (stereo not given)
inactive: K-562 leukemia 16% | MALME-3M melanoma 79.7% | MDA-MB-231 breast 101% | RXF 393 renal 61.8% | SF-268 CNS 87.5% | SF-295 CNS 121% | SF-539 CNS 91.3% | UACC-257 melanoma 19% | M14 melanoma 87.3% | HCT-15 colon 35.6%

COc1ccccc1CNCCCN1C(=O)c2ccc3c4c(ccc(c24)C1=O)C(=O)N(CCCN)C3=O
active: K-562 leukemia -22.7% | MALME-3M melanoma -94.1% | MDA-MB-231 breast 3.16% | RXF 393 renal -56% | SF-268 CNS -22.1% | SF-295 CNS -2.42% | SF-539 CNS -87.3% | UACC-257 melanoma -91.9% | M14 melanoma -62% | HCT-15 colon -30.8%

O=[N+]([O-])c1cccc(-c2ncc(-c3ccc(Cl)cc3Cl)[nH]2)c1
inactive: MALME-3M melanoma 125% | MDA-MB-231 breast 67.7% | RXF 393 renal 95% | SF-268 CNS 54.4% | SF-295 CNS 93.7% | SF-539 CNS 101% | UACC-257 melanoma 109%
active: K-562 leukemia -23.6% | M14 melanoma 5.51% | HCT-15 colon -89.7%

CCCCOC(=O)Oc1ccc(C(=O)Oc2ccc(OCC)cc2)cc1
inactive: K-562 leukemia 109% | MALME-3M melanoma 109% | MDA-MB-231 breast 97.9% | RXF 393 renal 102% | SF-268 CNS 95.5% | SF-295 CNS 109% | SF-539 CNS 86.2% | UACC-257 melanoma 99.5% | M14 melanoma 96.7% | HCT-15 colon 102%

COc1ccc(C(=O)/C=C/c2cc(-c3cc(OC)c(OC)c(OC)c3)n[nH]2)cc1
inactive: MALME-3M melanoma 69% | MDA-MB-231 breast 38.5% | RXF 393 renal 30.1% | SF-268 CNS 31.2% | UACC-257 melanoma 70.8% | M14 melanoma 54.6%
active: K-562 leukemia 5.85% | SF-295 CNS -23.8% | SF-539 CNS -25.6% | HCT-15 colon 8.52%

Fc1ccc2nc(-c3nc(-c4ccccc4)n4ccccc34)[nH]c2c1
inactive: SF-539 CNS 27.3% | M14 melanoma 27.7% | HCT-15 colon 20.4%
active: K-562 leukemia 8.58% | MALME-3M melanoma -57.7% | MDA-MB-231 breast -3.47% | RXF 393 renal -25.7% | SF-268 CNS -38.6% | SF-295 CNS -28% | UACC-257 melanoma -17.4%

COc1cc(Cl)cc(-c2nn(-c3cccc(NC(=O)c4ccc(Cl)c(Cl)c4)c3)cc2-c2ccncc2)c1
inactive: K-562 leukemia 46.3% | MALME-3M melanoma 96.4% | MDA-MB-231 breast 33.9% | RXF 393 renal 59.2% | SF-268 CNS 82.4% | SF-295 CNS 36.1% | SF-539 CNS 74.5% | UACC-257 melanoma 84.2% | M14 melanoma 68.9% | HCT-15 colon 57.9%

FC(F)(F)c1ccc(-c2cnc(-n3cc(COCCN4CCCCC4)nn3)nc2NC2CCCCCC2)cc1
inactive: MDA-MB-231 breast 11.1% | SF-268 CNS 33.2%
active: K-562 leukemia -48.4% | MALME-3M melanoma -86.3% | RXF 393 renal -3.46% | SF-295 CNS -56.8% | SF-539 CNS -66.8% | UACC-257 melanoma -89.7% | M14 melanoma -87.6% | HCT-15 colon 3.73%

CSCCCNC(=O)c1ccc2c(c1)/C(=C/c1[nH]c(C)cc1C)C(=O)N2
active: MALME-3M melanoma -9.58% | RXF 393 renal -31% | M14 melanoma 8.79%
inactive: K-562 leukemia 49.1% | MDA-MB-231 breast 20.9% | SF-268 CNS 31.6% | SF-295 CNS 29.2% | SF-539 CNS 13.2% | UACC-257 melanoma 48.9% | HCT-15 colon 22.5%

Cc1cn(C2CCCCO2)c(=O)nc1NO (stereo not given)
inactive: K-562 leukemia 101% | MALME-3M melanoma 137% | MDA-MB-231 breast 106% | RXF 393 renal 119% | SF-268 CNS 103% | SF-295 CNS 106% | SF-539 CNS 96.1% | UACC-257 melanoma 106% | M14 melanoma 113% | HCT-15 colon 100%

CCC(=O)N1C/C(=C/c2ccc(Cl)cc2)C(=O)/C(=C/c2ccc(Cl)cc2)C1
active: K-562 leukemia 1.74% | MALME-3M melanoma -66.2% | MDA-MB-231 breast -22% | RXF 393 renal -94% | SF-268 CNS -30.4% | SF-295 CNS -35.8% | SF-539 CNS -64.7% | UACC-257 melanoma -40.3% | M14 melanoma -61.9% | HCT-15 colon 0.422%

Nc1c(C(=O)Nc2ccccc2)sc2nc3c(cc12)C(O)CCC3 (stereo not given)
inactive: K-562 leukemia 11.1% | MALME-3M melanoma 87.4% | MDA-MB-231 breast 32.8% | SF-268 CNS 46.4% | UACC-257 melanoma 71.1% | M14 melanoma 22.1% | HCT-15 colon 23.5%
active: RXF 393 renal -6.4% | SF-295 CNS 8.61% | SF-539 CNS -5.31%

COc1cccc(C(=O)Nc2ccc(CN3CCc4nc5cc(OC)c(OC)cc5cc43)cc2)c1
inactive: K-562 leukemia 24.5% | MALME-3M melanoma 51.8% | MDA-MB-231 breast 48% | RXF 393 renal 48.7% | SF-268 CNS 47% | SF-295 CNS 65.7% | SF-539 CNS 66.5% | UACC-257 melanoma 35.9% | M14 melanoma 38.1% | HCT-15 colon 47.7%

C#Cc1ccc(-n2c(/C=C/c3ccc(Cl)c(F)c3)nc3ncccc3c2=O)cc1
active: K-562 leukemia -8.5% | MALME-3M melanoma -60.4% | MDA-MB-231 breast -29.8% | RXF 393 renal -76.2% | SF-268 CNS -61.9% | SF-295 CNS -60.1% | SF-539 CNS 1.03% | UACC-257 melanoma -65.1% | M14 melanoma -9.7% | HCT-15 colon 2.43%

CCCCCCN(CCCCCC)CC(O)c1ccc2c3c(cccc13)CC2 (stereo not given)
inactive: K-562 leukemia 46.2% | MALME-3M melanoma 71.7% | MDA-MB-231 breast 72.9% | RXF 393 renal 67.2% | SF-268 CNS 76.4% | SF-295 CNS 49.4% | SF-539 CNS 70% | UACC-257 melanoma 67.9% | M14 melanoma 28.2% | HCT-15 colon 44.2%

O=C(c1ccc(Cl)cc1Cl)N1CCOCC1
inactive: K-562 leukemia 89.1% | MALME-3M melanoma 112% | MDA-MB-231 breast 98.5% | RXF 393 renal 116% | SF-268 CNS 98.1% | SF-295 CNS 140% | SF-539 CNS 96.9% | UACC-257 melanoma 96.6% | M14 melanoma 103% | HCT-15 colon 112%

O=S(=O)(NCCCNc1nccc(-c2c(-c3ccc(F)cc3)nc3sccn23)n1)c1ccc(F)cc1
inactive: K-562 leukemia 13.5% | MALME-3M melanoma 48.5% | MDA-MB-231 breast 73.3% | RXF 393 renal 57.9% | SF-268 CNS 45.4% | SF-295 CNS 25.4% | SF-539 CNS 78.1% | UACC-257 melanoma 57.2% | M14 melanoma 44.4% | HCT-15 colon 38.4%

CN(CCc1ccccn1)c1ccccc1
inactive: K-562 leukemia 95.2% | MALME-3M melanoma 168% | MDA-MB-231 breast 105% | RXF 393 renal 120% | SF-268 CNS 124% | SF-295 CNS 116% | SF-539 CNS 94.1% | UACC-257 melanoma 99.7% | M14 melanoma 100% | HCT-15 colon 89.8%

COc1ccc(NC2=NC(C)(CO)CS2)cc1 (stereo not given)
inactive: K-562 leukemia 98.7% | MALME-3M melanoma 112% | MDA-MB-231 breast 97.5% | RXF 393 renal 130% | SF-268 CNS 103% | SF-295 CNS 109% | SF-539 CNS 89.7% | M14 melanoma 101% | HCT-15 colon 90.3%
active: UACC-257 melanoma -25.7%

COc1ccc(-c2cc(/C=C/C(=O)c3cc(OC)c(OC)c(OC)c3)[nH]n2)cc1OC
inactive: SF-295 CNS 29.1% | UACC-257 melanoma 69.6% | M14 melanoma 53.2%
active: K-562 leukemia 5.1% | MALME-3M melanoma -17.5% | MDA-MB-231 breast -25.3% | RXF 393 renal -16.9% | SF-268 CNS -45.7% | SF-539 CNS -51.4% | HCT-15 colon -15.5%
